Source: article PMC5540273 (PLoS ONE, 2017)

Tested on: PRKCD
Conditions: concentration: 1 μM,replicates: in singlicate; n = 1
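Further: KINOMEscan kinase panel screen.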

First: CNC(=O)c1ccccc1Sc1ccc2c(/C=C/c3ccccn3)n[nH]c2c1
Second: Cl.Oc1cc(-c2nc(-c3ccccc3)[nH]c2-c2ccncc2)ccc1Cl [SB-386023]
The “%Inh” value of the first is higher: 4% for the first, 0% for the second.

First: O=C(NCCNc1ccnc(NCc2ccc(F)cc2)n1)c1cc2ccccc2s1 [GSK1379944]
Second: COc1ccc(C[C@@H](CN)NC(=O)c2cc(Br)c(-c3ccnc4[nH]ccc34)s2)cc1.Cl.Cl [GSK1389063]
The “%Inh” value of the first is lower: 0% for the first, 99.8% for the second.

First: CN(C)CCOc1ccc(-c2cc(-c3c[nH]nc3-c3ccccn3)ccn2)cc1 [GW835314]
Second: CN(C)CC(O)COc1ccc(Nc2nccc(-c3cnn4nc(N5CCOCC5)ccc34)n2)cc1 (stereo not drawn) [GW767488]
The “%Inh” value of the first is higher: 23% for the first, 14% for the second.

First: Cc1cc(C(=O)Nc2ccc(Oc3ccc4nc(NC(=O)C5CC5)cn4n3)cc2)nn1-c1ccccc1
Second: Cc1ccc(-n2nc(C(C)(C)C)cc2NC(=O)Nc2ccc(OCCN3CCOCC3)c3ccccc23)cc1 [GW839464]
The “%Inh” value of the first is lower: 9% for the first, 21% for the second.

Going from CCN(CC)CCCCNc1ncc2cc(-c3c(Cl)cccc3Cl)c(NC(=O)NC(C)(C)C)nc2n1 to CCN(CC)CCOc1ccc(Nc2ncc3cc(-c4c(Cl)cccc4Cl)c(=O)n(C)c3n2)cc1 [SB-601273], the “%Inh” value falls from 22% to 0%.

Compared with Cc1cc2cn[nH]c2cc1-c1cccc2c(N)c(C(N)=O)nnc12, Nc1nc(Nc2ccccc2)cc(-c2ccc3c(N)n[nH]c3c2)n1 [GSK2225749] is higher in “%Inh” value: 5% for the first, 8% for the second.

CC(C)Nc1cc(-c2ccc3c(N)n[nH]c3c2)nc(N)n1 [GSK2221681] and Cl.Cl.Nc1nc(-c2ccc3c(N)n[nH]c3c2)cc(N2CCCC(NC(=O)c3ccccc3)C2)n1 (stereo not drawn) [GSK2286775] are the same in “%Inh” value: 0% for the first, 0% for the second.

First: C[C@@H](Oc1cc(-c2cnn(C3CCNCC3)c2)cnc1N)c1c(Cl)ccc(F)c1Cl
Second: NC(=O)c1cc(-c2ccccc2)cc2c(C3CCNCC3)c[nH]c12 [GSK301362]
The “%Inh” value of the first is lower: 20% for the first, 40% for the second.

Compared with CC(C)N1C(=O)Cc2cc(Nc3ncc(C(F)(F)F)c(NCc4cccc(S(C)(=O)=O)c4)n3)ccc21, Cl.Cl.NC[C@H](Cc1ccc(C(F)(F)F)cc1)NC(=O)c1cc(Br)c(-c2ccnc3[nH]ccc23)s1 [GSK1487252] is higher in “%Inh” value: 0% for the first, 97.3% for the second.

Going from C[C@@H]1CCN(C(=O)CC#N)C[C@@H]1N(C)c1ncnc2[nH]ccc12 to Cl.Cl.NC[C@H](CC1CCCCC1)NC(=O)c1cc(Br)c(-c2ccnc3[nH]ccc23)s1 [GSK1581427], the “%Inh” value rises from 18% to 99.5%.

Compared with Cc1occc1-c1nc(N)c(OC[C@@H](N)Cc2c[nH]c3ccccc23)cc1-c1cc2c(C)n[nH]c2cn1 [GSK1660450], Cc1n[nH]c2ccc(-c3cc(OC[C@@H](N)Cc4ccccc4)cnc3-c3ccoc3)cc12.O=C(O)C(F)(F)F.O=C(O)C(F)(F)F [GSK507358] is lower in “%Inh” value: 100% for the first, 99.8% for the second.

Compared with Cc1ccc2c(-c3ccncc3)c(-c3ccc(F)cc3)nn2c1.Cl [GW461484], C[C@H]1Oc2cc(cnc2N)-c2c(nn(C)c2C#N)CN(C)C(=O)c2ccc(F)cc21 is higher in “%Inh” value: 8% for the first, 15% for the second.

Going from C=CC(=O)Nc1cc2c(Nc3ccc(F)c(Cl)c3)ncnc2cc1OCCCN1CCOCC1 [GW781483] to O=C(NCCCN1CCOC1=O)c1cnc(NCc2cc(Cl)ccc2Cl)nc1NC1CCCC1, the “%Inh” value rises from 0% to 3%.

CCn1c(-c2nonc2N)nc2c(C#CC(C)(C)O)nc(OCCN)cc21.Cl.Cl [GSK902056] was tested, and the “%Inh” value was 81%.
